Experimental data taken from PubChem BioAssay (NCI).
Compounds without any hit were thinned out: in the full panel of roughly 83,000, 20% have a hit.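 Treatment: one concentration, 48 hours, 96-well format. Scoring: percent growth, with anything below 10 considered active.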 A number with no mark means an inactive call. The source made the active and inactive calls.

Experiments:
Assay in all cases: NCI-60 one-dose screen, 48 h (100 = growth as untreated, 0 = no growth, -100 = all killed)
Conditions in all cases: 10 µM
SR leukemia = system: SR leukemia
OVCAR-8 ovarian = system: OVCAR-8 ovarian
OVCAR-5 ovarian = system: OVCAR-5 ovarian
OVCAR-4 ovarian = system: OVCAR-4 ovarian
SK-OV-3 ovarian = system: SK-OV-3 ovarian
IGROV1 ovarian = system: IGROV1 ovarian
OVCAR-3 ovarian = system: OVCAR-3 ovarian
HS 578T breast = system: HS 578T breast
NCI/ADR-RES ovarian = system: NCI/ADR-RES ovarian
T-47D breast = system: T-47D breast
BT-549 breast = system: BT-549 breast
MDA-MB-435 melanoma = system: MDA-MB-435 melanoma
SW-620 colon = system: SW-620 colon
MCF7 breast = system: MCF7 breast
HCT-116 colon = system: HCT-116 colon
HCC-2998 colon = system: HCC-2998 colon
KM12 colon = system: KM12 colon
RPMI-8226 leukemia = system: RPMI-8226 leukemia

Structure (SMILES)	growth (SR leukemia)	growth (OVCAR-8 ovarian)	growth (OVCAR-5 ovarian)	growth (OVCAR-4 ovarian)	growth (SK-OV-3 ovarian)	growth (IGROV1 ovarian)	growth (OVCAR-3 ovarian)	growth (HS 578T breast)	growth (NCI/ADR-RES ovarian)	growth (T-47D breast)	growth (BT-549 breast)	growth (MDA-MB-435 melanoma)	growth (SW-620 colon)	growth (MCF7 breast)	growth (HCT-116 colon)	growth (HCC-2998 colon)	growth (KM12 colon)	growth (RPMI-8226 leukemia)
Cc1c2c[n+](C(C)C)ccc2c(C)c2c1[nH]c1ccccc12	20.8%	15.9%	55.7%	13.8%	-1.05% (active)	41.2%	9.41% (active)	22.8%	97.9%	-13.7% (active)	2.83% (active)	15.9%	22%	3.87% (active)	20.1%	18.8%	8.68% (active)	–
CCNc1nc(C(F)(F)F)nc2c1sc(=S)n2-c1ccccc1	83.5%	96.1%	112%	98.2%	102%	102%	107%	107%	92.9%	73.9%	95.2%	113%	106%	96.4%	94.3%	115%	89.2%	–
CC[C@@H](C(=O)[C@@H](C)[C@@H](O)[C@H](C)[C@@H]1O[C@@H]([C@@H](CC)C(=O)N(CC)CC)CC[C@@H]1C)C1O[C@]2(C=CC(=O)[C@]3(CC[C@@](C)([C@H]4CC[C@](O)(CC)[C@H](C)O4)O3)O2)[C@H](C)C[C@@H]1C (some centres not stated)	41.1%	29%	29.7%	34.3%	49.8%	34.9%	21.6%	28.4%	10.5%	16.2%	43.8%	30.2%	25.3%	5.81% (active)	5.97% (active)	29%	40.9%	–
O=C(CCCCNC(=O)c1nc(-c2ccccc2)n(-c2ccccc2)n1)NO	76%	51%	85%	90.6%	13.2%	89.2%	70.1%	60.8%	87.6%	35%	94.7%	79.2%	64.4%	67.6%	54.6%	94.4%	92.9%	–
CN(C)CCCOc1cccc(NC2=C(Cl)C(=O)C(Nc3cccc(OCCCN(C)C)c3)=C(Cl)C2=O)c1	-9.52% (active)	-80.1% (active)	-47.9% (active)	-98.8% (active)	98.2%	-67.4% (active)	-96% (active)	-2.49% (active)	74.7%	-44% (active)	–	-65.5% (active)	-61.2% (active)	-38.3% (active)	-88.7% (active)	14%	13.9%	–
CS(=O)(=O)c1nccc(-c2c(-c3ccc(OCCc4ccccc4)cc3)nc3sccn23)n1	88.5%	98%	94.7%	67.8%	101%	110%	104%	87%	98.3%	91.3%	110%	96%	93.7%	66.1%	99.6%	106%	106%	–
Cc1nn(-c2ccccc2)c2nc(Cl)c(C=O)c(-c3ccccc3)c12	–	99.9%	99.8%	102%	116%	–	106%	112%	82.8%	83.5%	86%	–	72.1%	90.6%	4.57% (active)	77.5%	78.3%	–
COc1ccc(C(=O)CC(CC(=O)c2ccc(OC)cc2)c2c(C)nn(-c3ccccc3)c2Cl)cc1	–	–	91.8%	101%	109%	104%	115%	94.4%	95.5%	109%	92%	91.9%	102%	95.4%	88.9%	109%	98%	–
Nc1nc(N)c(N)c(Nc2ccc(CCO)cc2)n1	–	105%	111%	112%	110%	–	107%	100%	103%	102%	99.9%	104%	94%	105%	104%	106%	101%	95.3%
O=c1c(Br)ccc(Br)cc1Br	–	–	4.49% (active)	-92.8% (active)	112%	–	-94.8% (active)	43.4%	-15.3% (active)	-44.1% (active)	98.4%	-40.1% (active)	-46.5% (active)	-22.6% (active)	-88.1% (active)	–	-47% (active)	-51.2% (active)
Nc1cc(-c2ccc(Cl)cc2)nn1-c1nc2ccccc2nc1Cc1ccccc1	–	91.2%	95%	–	96.7%	94.9%	–	–	87.5%	85.5%	90.5%	86.8%	–	85.3%	72.8%	94.8%	–	–
CC(=O)COc1ccc(Cl)cc1Cl	–	107%	112%	116%	122%	–	120%	117%	111%	98.7%	111%	102%	97.2%	104%	99.1%	109%	113%	–
COc1cc(C2CC(c3cc(Cl)c(C)cc3O)=NN2c2ccc(S(N)(=O)=O)cc2)cc(OC)c1OC (configuration not stated)	–	34.4%	19.4%	33.1%	14.5%	3.35% (active)	20.7%	30.3%	3.9% (active)	-1.47% (active)	30.9%	20.9%	18.8%	-15.4% (active)	-14.3% (active)	-20.6% (active)	2.06% (active)	11.9%
CC1(C)N=C(N)N=C(N)N1c1cccc(C#N)c1	–	33.8%	51%	97.3%	82.9%	42.6%	60.7%	88.2%	75%	99.7%	81.6%	36.2%	29.9%	52%	17.1%	58.4%	47.7%	–
CN(C)c1ccc(/C=N/NC(=O)c2cccc3ccccc23)c(Cl)c1	–	36.5%	58.1%	50.9%	16.9%	46.1%	-17.4% (active)	42.2%	-9.37% (active)	25.4%	45.3%	-22.1% (active)	24.2%	15.1%	31%	61.2%	22.7%	7.96% (active)
COC(=O)CC[C@@H](C)[C@H]1CC[C@H]2[C@@H]3CC[C@@H]4C[C@H](O)CC[C@]4(C)[C@H]3C[C@H](O)[C@]12C	–	103%	109%	110%	111%	–	102%	114%	106%	89.2%	96.4%	118%	107%	84.8%	86.7%	–	102%	68.4%
CSc1nc(S(C)(=O)=O)nc2[nH]c(=O)[nH]c12	–	108%	96.3%	117%	–	–	115%	111%	110%	112%	102%	–	111%	109%	99.1%	–	118%	123%
Cc1cc(Br)nnc1Br	–	115%	105%	113%	101%	–	112%	110%	120%	90.1%	96.8%	114%	109%	103%	106%	108%	96.6%	122%
CCCCCCCCCCCC[n+]1c(C)cc(N)c2ccccc21	–	3.24% (active)	31.7%	15.1%	-2.73% (active)	–	18%	–	53.3%	-14% (active)	-29.7% (active)	-6.75% (active)	–	-0.77% (active)	-4.63% (active)	–	–	-28.4% (active)
Cc1ccc(C(SCC(N)C(=O)O)(c2ccc(C)cc2)c2ccc(C)cc2)cc1 (configuration not stated)	–	7.22% (active)	38.6%	47.8%	26%	–	-42.6% (active)	-15.3% (active)	57.8%	27.2%	–	-59.8% (active)	20.5%	9.12% (active)	-25.5% (active)	1.38% (active)	0.314% (active)	-36.6% (active)
